{"source": "the antibiotic and cytotoxicity screens of Wong et al. (2023)", "note": "Out of some 39,000 compounds screened, about 3,300 (8.5%) were called active. For the sample, actives were picked, then their nearest neighbours and some compounds at random.", "data": [{"system": "HepG2", "assay": "cytotoxicity call (relative viability < 0.9)", "settings": "10 µM", "values": [{"smiles": "COc1cccc(S(=O)(=O)N(C)C[C@@H]2Oc3cc(C#CCN(C)C)ccc3S(=O)(=O)N([C@@H](C)CO)C[C@H]2C)c1", "cytotoxicity call": "inactive"}, {"smiles": "O=C(C[C@@H]1CC[C@H]2[C@@H](COC[C@H](O)CN2C(=O)Nc2cccc(Cl)c2)O1)NCCCN1CCOCC1", "cytotoxicity call": "inactive"}, {"smiles": "C[C@H](CO)N1C[C@H](C)[C@H](CN(C)Cc2ccc(Oc3ccccc3)cc2)Oc2ccc(NC(=O)Nc3ccc(F)cc3)cc2CC1=O", "cytotoxicity call": "active"}, {"smiles": "C[C@@H]1CCCCO[C@@H](CN(C)Cc2ccc3c(c2)OCO3)[C@H](C)CN([C@@H](C)CO)C(=O)c2cc(NC(=O)Nc3ccc(C(F)(F)F)cc3)ccc2O1", "cytotoxicity call": "active"}, {"smiles": "C[C@H]1CN([C@@H](C)CO)C(=O)c2cccc(NC(=O)c3ccc(-c4nccs4)cc3)c2O[C@H]1CN(C)C(=O)NC1CCCCC1", "cytotoxicity call": "inactive"}, {"smiles": "C[C@H]1CN([C@@H](C)CO)C(=O)c2cccc(NC(=O)Nc3cccc4ccccc34)c2O[C@@H]1CN(C)S(=O)(=O)c1ccc(F)cc1", "cytotoxicity call": "active"}, {"smiles": "Cn1nc(-c2ccccn2)nc2c(=O)n(C)c(=O)nc1-2", "cytotoxicity call": "active"}, {"smiles": "C[C@@H]1CCCCO[C@H](CN(C)S(=O)(=O)c2ccc(F)cc2)[C@H](C)CN([C@H](C)CO)C(=O)c2cc(NC(=O)Nc3ccc(F)cc3)ccc2O1", "cytotoxicity call": "active"}, {"smiles": "CSc1cc(-c2ccc(Cl)cc2)nc(-c2cccs2)c1", "cytotoxicity call": "inactive"}, {"smiles": "C[C@H]1CN([C@@H](C)CO)S(=O)(=O)c2ccc(-c3cccnc3)cc2O[C@@H]1CN(C)C(=O)NC1CCCC1", "cytotoxicity call": "inactive"}, {"smiles": "Cn1c(CNc2ccccc2)cc(=O)n(C)c1=O", "cytotoxicity call": "inactive"}, {"smiles": "C[C@@H]1CN([C@H](C)CO)S(=O)(=O)c2ccc(C#CCC3CCCC3)cc2O[C@H]1CN(C)C(=O)c1cnccn1", "cytotoxicity call": "inactive"}, {"smiles": "Nc1nc(Cl)nc(Cl)n1", "cytotoxicity call": "inactive"}, {"smiles": "CC(C)=CCCC(C)=CCC1=C(C)C(=O)c2ccccc2C1=O", "cytotoxicity call": "inactive"}, {"smiles": "C[C@H](CO)N1C[C@H](C)[C@@H](CN(C)Cc2ccc(C(=O)O)cc2)OCCCC[C@H](C)Oc2ccc(NC(=O)Nc3cccc4ccccc34)cc2C1=O", "cytotoxicity call": "inactive"}, {"smiles": "Cc1ccc(OC[C@@H](O)CN)c(C)c1", "cytotoxicity call": "inactive"}, {"smiles": "O=C(N[C@@H](c1ccc(-c2ccccc2)cc1)c1cnccn1)C1CCN(CCOc2ccc(F)cc2)CC1", "cytotoxicity call": "active"}, {"smiles": "COc1ccc(CN(C)C[C@@H]2OCCCC[C@H](C)Oc3ccc(NC(=O)Nc4ccc5c(c4)OCO5)cc3C(=O)N([C@@H](C)CO)C[C@@H]2C)cc1", "cytotoxicity call": "inactive"}, {"smiles": "C[C@@H]1CN([C@H](C)CO)C(=O)c2cccc(NC(=O)c3ccc(-c4nccs4)cc3)c2O[C@@H]1CN(C)Cc1ccc(C(F)(F)F)cc1", "cytotoxicity call": "active"}, {"smiles": "Cc1ccc(S(=O)(=O)N(C)C[C@H]2Oc3ccc(NC(=O)Cn4cnnn4)cc3CC(=O)N([C@H](C)CO)C[C@H]2C)cc1", "cytotoxicity call": "inactive"}, {"smiles": "C[C@H](CO)N1C[C@H](C)[C@@H](CN(C)C(=O)Nc2ccccc2C(F)(F)F)OCc2ccccc2-c2c(n(C)c3ccccc23)C1=O", "cytotoxicity call": "active"}, {"smiles": "COc1ccc(S(=O)(=O)N(C)C[C@H]2OCCCC[C@H](C)Oc3ccc(NC(=O)Nc4ccc(C(F)(F)F)cc4)cc3C(=O)N([C@H](C)CO)C[C@H]2C)cc1", "cytotoxicity call": "inactive"}, {"smiles": "C[C@@H]1CN([C@H](C)CO)C(=O)Cc2cc(NS(=O)(=O)c3ccc(F)cc3)ccc2O[C@H]1CN(C)S(=O)(=O)c1ccccc1", "cytotoxicity call": "inactive"}, {"smiles": "C[C@H]1CN([C@@H](C)CO)C(=O)Cc2cc(NS(=O)(=O)c3ccc(F)cc3)ccc2O[C@H]1CN(C)Cc1ccc(-c2ccccc2)cc1", "cytotoxicity call": "inactive"}, {"smiles": "C[C@@H]1CN([C@H](C)CO)C(=O)Cc2cc(NS(=O)(=O)c3ccc(F)cc3)ccc2O[C@H]1CN(C)Cc1ccc(Oc2ccccc2)cc1", "cytotoxicity call": "active"}, {"smiles": "C[C@@H]1CN([C@@H](C)CO)C(=O)Cc2cc(NS(=O)(=O)c3ccc(Cl)cc3)ccc2O[C@H]1CN(C)Cc1ccc(C(F)(F)F)cc1", "cytotoxicity call": "inactive"}, {"smiles": "Nc1nnc(N)c2ccccc12", "cytotoxicity call": "inactive"}, {"smiles": "C[C@H]1CN([C@@H](C)CO)S(=O)(=O)c2ccc(C#CC3(O)CCCC3)cc2O[C@H]1CN(C)C(=O)c1ccncc1", "cytotoxicity call": "inactive"}, {"smiles": "COCC(=O)N1CC[C@]2(CC1)CN([C@H](CO)c1[nH]c3cc(ccc3c12)OC)C(=O)Nc1ccccc1F", "cytotoxicity call": "inactive"}, {"smiles": "C[C@@H]1CN([C@@H](C)CO)C(=O)c2cc(NC(=O)Cc3cn(C)c4ccccc34)ccc2O[C@@H]1CN(C)S(C)(=O)=O", "cytotoxicity call": "inactive"}, {"smiles": "COc1ccc(S(=O)(=O)Nc2ccc3c(c2)C(=O)N([C@H](C)CO)C[C@H](C)[C@@H](CN(C)CC2CCCCC2)OCCCC[C@H](C)O3)cc1", "cytotoxicity call": "inactive"}, {"smiles": "NCC1CCN(Cc2ccccc2)CC1", "cytotoxicity call": "inactive"}, {"smiles": "COc1ccc(S(=O)(=O)N(C)C[C@@H]2Oc3cc(-c4ccccc4OC)ccc3S(=O)(=O)N([C@@H](C)CO)C[C@@H]2C)cc1", "cytotoxicity call": "inactive"}, {"smiles": "C[C@H](CO)N1C[C@H](C)[C@H](CN(C)Cc2ccccc2)Oc2c(NS(=O)(=O)c3cn(C)cn3)cccc2C1=O", "cytotoxicity call": "inactive"}, {"smiles": "CCc1nc2c(OCC(=O)c3ccc(Cl)cc3Cl)cccn2c1N(C=O)Cc1ccc(OC)cc1", "cytotoxicity call": "inactive"}, {"smiles": "COc1ccc(CCN(C)CCCOc2ccc(S(=O)(=O)c3c(C(C)C)c4ccccc4n3C)cc2)cc1OC", "cytotoxicity call": "active"}, {"smiles": "O=C(CCCN1CCC(O)(c2ccc(Br)cc2)CC1)c1ccc(F)cc1", "cytotoxicity call": "active"}, {"smiles": "C[C@@H]1CCCCO[C@@H](CN(C)C(=O)Nc2cccc3ccccc23)[C@@H](C)CN([C@H](C)CO)C(=O)c2cc(NC(=O)CCC(F)(F)F)ccc2O1", "cytotoxicity call": "inactive"}]}]}
